PubChem BioAssay AID1259418 (Broad Institute, 2018)
About 840 (25%) of roughly 3,400 compounds were called active. Another 11% or so got no clear call; they are omitted.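 How the source made its calls: active means fitted half-maximal concentration of signal decrease at or below twice the sample's top tested concentration; inconclusive means flat curve between -70 and -30 percent, or poor fit; inactive means flat within 30 percent, signal rise, or potency above limit.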 Only a sample is shown. Entries with a potency or affinity are not part of this list.

Assay: T. gondii growth inhibition with IFN-gamma, dose response, cell-based, ME49Luc, HeLa, luciferase, 72 h (AID 1259418)
Settings: T. gondii ME49Luc in IFN-y HeLa, hits give low values, -100% = high-dose IFN-γ control wells; at 19.5 µM unless noted

| SMILES | max activity |
| --- | --- |
| CCc1nc(OCC(=O)Nc2cc(C)ccc2C)c2ccccc2n1 | 10.4% [at 2.6 µM] (inactive) |
| Cc1ccc(CC(=O)N2CCC3(CC2)Nc2cc(F)ccc2-n2cccc23)cc1 | -4.79% [at 0.35 µM] (inactive) |
| CC(C)NC(=O)N1CC[C@@H]2[C@H]1c1cc(-c3ccc(F)cc3)ccc1N(C)[C@H]2CO | -31.5% (inactive) |
| CN1c2ccc(C#Cc3cccnc3)cc2[C@@H]2[C@@H](CCN2C(=O)c2cccc(F)c2)[C@H]1CO | 11.4% (inactive) |
| COc1ccc2c(c1)NC1(CCN(C(=O)c3ccccc3F)CC1)c1cccn1-2 | 8.8% [at 5 µM] (inactive) |
| CC(C)NC(=O)N1CC[C@@H]2[C@@H](CO)N(C)c3ccc(-c4ccc(F)cc4)cc3[C@@H]21 | 26.2% [at 5 µM] (inactive) |
| Fc1ccc(N2CCN(c3nc(-c4ccc(Cl)cc4)nc4ccccc34)CC2)cc1 | 8.24% (inactive) |
| CCCCC(=O)Nc1ccc(-c2nc(-c3ccc(C)cc3C)co2)cc1 | 37.3% [at 10 µM] (inactive) |
| Cc1ccc(S(=O)(=O)N2CCC3(CC2)NCCN=C3NCc2ccccc2F)c(C)c1 | -12.4% (inactive) |
| O=S(=O)(c1cccs1)N1CCC2(CC1)NCCN=C2NCc1ccccc1Cl | -8.05% [at 1.35 µM] (inactive) |
| O=C(NCCc1csc(-c2ccccc2)n1)[C@H]1CCCN1C(=O)Cc1ccc(F)cc1 | -17.3% [at 0.16 µM] (inactive) |
| CCc1nc(OCC(=O)Nc2ccc(C)cc2C)c2ccccc2n1 | 12.9% [at 10 µM] (inactive) |
| Cc1cc(C)cc(NC(=O)Nc2ccc(-c3nc(-c4ccccc4)co3)cc2)c1 | 19.9% [at 1.35 µM] (inactive) |
| Cc1ccc(-c2nc(Cn3nnc(-c4nc(-c5ccc(OC(C)C)cc5)no4)c3C)c(C)o2)cc1 | 12.6% [at 0.16 µM] (inactive) |
| Cc1cc(C)cc(NC(=O)N2CCN(Cc3nc(-c4ccccc4C)oc3C)CC2)c1 | 8.24% [at 1.35 µM] (inactive) |
| Cc1ccc(Cl)cc1NC(=O)Nc1ccc(-c2nc(-c3ccccc3)co2)cc1 | -20.1% [at 0.16 µM] (inactive) |
| Cc1ccc(-c2nc(Cn3nnc(-c4nc(-c5cccc(F)c5)no4)c3C)c(C)o2)cc1 | 3.99% (inactive) |
| Cc1ccc(C)c(-c2coc(-c3ccc(NC(=O)NCCc4ccccc4)cc3)n2)c1 | 29.4% (inactive) |
| OC[C@H]1[C@@H](c2ccc(C#Cc3ccccc3F)cc2)[C@@H]2CN(CC3CCOCC3)CCCCN12 | 9.11% [at 1.2 µM] (inactive) |
| C[C@H]1[C@H](NC(=O)/C(=N\OC(C)(C)C(=O)O)c2csc(N)n2)C(=O)N1S(=O)(=O)O | 14% [at 21 µM] (inactive) |
| COc1ccc2c(c1)NC1(CCN(C(=O)Cc3ccccc3C)CC1)c1cccn1-2 | -9.29% [at 0.16 µM] (inactive) |
| CCc1nc(OCC(=O)Nc2ccc(C)cc2Br)c2ccccc2n1 | -11.9% [at 2.6 µM] (inactive) |
| COc1ccc(CCNc2nc(SCc3ccc(F)cc3)nc3ccccc23)cc1OC | -14.5% [at 5 µM] (inactive) |
| CCOC(=O)C(=O)Nc1ccc(-c2nc(-c3ccccc3)co2)cc1 | 10.7% [at 5 µM] (inactive) |
| Cc1ccc(-c2nc(Cn3nnc(-c4nc(-c5cccc(Br)c5)no4)c3C)c(C)o2)cc1 | 7.23% [at 0.16 µM] (inactive) |
| CCOc1ccc(C(=O)N2CCC(C(=O)NCCc3csc(C)n3)CC2)cc1 | 13.7% (inactive) |

| SMILES | max activity |
| --- | --- |
| Cc1ccc(C)c(-c2coc(-c3ccc(NC(=O)Cc4cccs4)cc3)n2)c1 | 19.4% (inactive) |
| O=C(CC1N=C2c3ccccc3N=C(SCc3cc(=O)n4ccccc4n3)N2C1=O)NCc1ccc(F)cc1 (stereo unspecified) | 17.7% [at 2.6 µM] (inactive) |
| COc1ccc(CCC(=O)N2CCC3(CC2)Nc2cc(F)ccc2-n2cccc23)cc1 | 14.7% [at 0.68 µM] (inactive) |
| O=C(Nc1ccc(-c2nc(-c3cccc(Br)c3)co2)cc1)Nc1ccc2c(c1)OCCO2 | 9.52% [at 0.16 µM] (inactive) |
| Cc1ccc(-c2nc(CN3CCN(C(=O)Nc4cccc(C)c4C)CC3)c(C)o2)cc1 | 12.5% [at 10 µM] (inactive) |
| COc1ccc(CNc2nc(-c3ccc(OC)cc3)nc3ccccc23)cc1 | -17.8% [at 10 µM] (inactive) |
| CN(CCNc1nc(-c2ccc(Cl)cc2)nc2ccccc12)C1CCCCC1 | -24.3% [at 2.6 µM] (inactive) |
| COc1ccc(-c2nc(NCCC(C)C)c3ccccc3n2)cc1 | -29.2% [at 0.68 µM] (inactive) |
| CCCCNc1nc(-c2ccc(OC)cc2)nc2ccccc12 | 22.7% (inactive) |
| COc1ccc(-c2nc(NCCN(Cc3ccco3)C3CCCC3)c3ccccc3n2)cc1 | -27.6% [at 2.6 µM] (inactive) |
| CCCNc1nc(-c2ccc(OC)cc2)nc2ccccc12 | -34.8% [at 0.35 µM] (inactive) |
| COc1ccc(-c2nc(NCc3ccccc3)c3ccccc3n2)cc1 | 16.2% (inactive) |
| COc1ccc(-c2nc(NCCCc3ccccc3)c3ccccc3n2)cc1 | -17% [at 1.35 µM] (inactive) |
| Cc1ccc2[nH]cc(CCNC(=O)c3cc(-c4ccccn4)nc4ccccc34)c2c1 | 11.1% (inactive) |
| CCCCN(C)C(=O)Cn1c(=O)c(S(=O)(=O)c2ccccc2)cc2ccccc21 | 11.6% (inactive) |
| Cc1ccc(-c2coc(-c3ccc(NC(=O)Nc4ccc5c(c4)OCO5)cc3)n2)c(C)c1 | 49.1% (inactive) |
| Cc1ccc(C(=O)N2CCC3(CC2)Nc2cc(F)ccc2-n2cccc23)cc1 | 6.63% [at 0.16 µM] (inactive) |
| CSc1ccc(CNC(=O)COc2nc(C)nc3ccccc23)cc1 | -10.1% [at 5 µM] (inactive) |
| CCOc1ccc(NC(=O)N2CCc3nc(-c4cccc(OC)c4)sc3C2)cc1 | 6.38% (inactive) |
| COc1ccc(-c2nc(Cn3nnc(-c4nc(-c5ccc(F)cc5)no4)c3C)c(C)o2)cc1 | -9.56% [at 5 µM] (inactive) |
| COc1ccc(-c2nc(NCCc3ccccc3)c3ccccc3n2)cc1 | -16% [at 10 µM] (inactive) |
| COc1ccc(-c2nc(NCCc3cc(OC)ccc3OC)c3ccccc3n2)cc1 | 10.1% (inactive) |
| CCOC(=O)C1CCN(c2nc(-c3ccc(OC)cc3)nc3ccccc23)CC1 | -8.44% [at 0.68 µM] (inactive) |
| Cc1nc(-c2ccc(C(=O)N3CCC(C)CC3)cc2)cs1 | 19% (inactive) |
| COc1ccc(Cl)cc1NC(=O)CN1CCC2(CC1)N=C(c1cccc(F)c1)C(=O)N2 | 7.5% [at 5 µM] (inactive) |
| CCOc1ccc(C(=O)N2CCC3(CC2)Nc2cc(OC)ccc2-n2cccc23)cc1 | 8.9% (inactive) |

| SMILES | max activity |
| --- | --- |
| COc1ccc(NC(=O)COc2nc(C)nc3ccccc23)c(OC)c1 | 17.4% [at 0.16 µM] (inactive) |
| Cc1ccc(CN2CC3CN(Cc4cccc(F)c4)CC3C2)s1 (stereo unspecified) | 10.1% (inactive) |
| O=S(=O)(c1ccc(F)cc1)N1C[C@@H]2N[C@H](C1)C2c1ccc(/C=C/c2ccccc2)cc1 (stereo partly specified) | 26.3% (inactive) |
| COc1ccc(OC)c(NC(=O)Nc2ccc(-c3nc(-c4cc(C)ccc4C)co3)cc2)c1 | -12.9% [at 0.35 µM] (inactive) |
| Cc1nc(OCC(=O)Nc2ccccc2C(F)(F)F)c2ccccc2n1 | 21.7% [at 0.16 µM] (inactive) |
| CCN1CCO[C@@H]2CN(C(=O)CC3Cc4ccccc4C3)C[C@@H]2C1 | 43.5% (inactive) |
| O=C1CCc2cc(NC(=O)c3ccc(OC(F)(F)F)cc3)ccc2N1 | -8.43% [at 0.35 µM] (inactive) |
| Cc1ccc(C(=O)Nc2ccc3c(c2)CCC(=O)N3)c(C)c1 | 42% (inactive) |
| O=C1CCc2cc(NC(=O)C(F)(F)F)ccc2N1 | -12.7% [at 2.6 µM] (inactive) |
| O=C1CCc2cc(NC(=O)c3ccc(C(F)(F)F)cc3)ccc2N1 | -7.37% [at 1.35 µM] (inactive) |
| Cc1ccc(CC(=O)Nc2ccc3c(c2)CCC(=O)N3)cc1 | 7.74% (inactive) |
| Cc1ccc(C)c(C(=O)Nc2ccc3c(c2)CCC(=O)N3)c1 | -6.43% [at 1.35 µM] (inactive) |
| CC(C)N1CCN(CC#N)C2(CCN(C(=O)c3ccc[nH]3)C2)C1=O (stereo unspecified) | 43.6% (inactive) |
| COc1ccc(CC(=O)Nc2ccc(-c3nc(-c4ccccc4)co3)cc2)cc1 | -7.29% [at 1.35 µM] (inactive) |
| CCOc1ccccc1-c1nc(CN(c2ccc(OC)cc2)S(=O)(=O)c2ccccc2)c(C)o1 | 7.8% (inactive) |
| O=C(Cn1c(=O)c(S(=O)(=O)c2ccccc2)cc2ccccc21)N1CCCC1 | -8.97% [at 0.16 µM] (inactive) |
| COc1ccc(-c2nc(Nc3cc(C)ccc3OC)c3ccccc3n2)cc1 | 19.6% (inactive) |
| Cc1ccc(CC(=O)Nc2ccc(-c3nc(-c4ccccc4)co3)cc2)cc1 | 9.88% [at 5 µM] (inactive) |
| O=C(CC1Nc2c3ccccc3nc(=S)n2C1=O)NCCc1ccc(Cl)cc1 (stereo unspecified) | -20.4% [at 0.16 µM] (inactive) |
| CCOC(=O)C(=O)Nc1ccc(-c2nc(-c3cc(C)ccc3C)co2)cc1 | 15.3% [at 0.16 µM] (inactive) |
| COc1cc(OC)c(NC(=O)Nc2ccc(-c3nc(-c4ccc(C)cc4)co3)cc2)cc1Cl | 86.6% (inactive) |
| NC(=O)C1(N2CCCCC2)CCN(c2ccc(NC(=O)c3ccccc3F)cc2C(=O)O)CC1 | -16.3% [at 0.35 µM] (inactive) |
| Cc1ccc(C(=O)Nc2ccc(N3CCC(C(N)=O)(N4CCCCC4)CC3)c(C(=O)O)c2)cc1 | 15% [at 2.6 µM] (inactive) |
| CCOC(=O)C1CCC(CNC(=O)Nc2ccc(-c3nc(-c4ccc(C)cc4C)co3)cc2)CC1 (stereo unspecified) | -7.93% [at 0.35 µM] (inactive) |
